Structures are written as SMILES. Records with an inconclusive call do not appear. Unmarked numbers belong to inactive results. Active and inactive are the calls of the source. Calls come from the whole dose curve; as a rule, active = well fitted cell-killing curve with a large enough effect in the repeat runs; inconclusive = weak or mixed curves, or effect the other way; inactive = flat fitted curve, though single readings scatter.
% is set by controls: 0 for no effect and ±100 for the full control effect.

This assay is described as follows: cAMP Responsive Elements (CRE) small molecule antagonists, cell-based qHTS assay: qHTS cell viability counter screen (AID 2060913). Note: nearly all actives have a fitted effect of over 40% in size. The settings on record: CRE-bla HEK293T viability, CellTiter-Glo luminescence, 5 h; series mostly up to 92.4 µM; viability change, negative = cytotoxic: at the top concentration. In a few lines:
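Steps: cells plated and held 18 hrs at 37 C/5% CO2; compounds and NKH477 (0.25 uM final) added; 3 hrs incubation; reporter substrate read; CellTiter-Glo added to measure cytotoxicity by luminescence.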
In general terms: Quantitative high-throughput screening tests each substance at several concentrations.
As for `CCCCC1CCCCC(=O)O1` (stereo unspecified), the “viability change, negative = cytotoxic” value is -0.42%.
Still for that read-out and setting: next, `CC[C@H](NC(=O)c1cc(F)ccc1NS(=O)(=O)c1cccc2cccnc12)c1ccccc1`: -1.5%.
Still for that read-out and setting: the same measure for `CCOc1ccc2nc(N)sc2c1`: 1.29%; for `ClCCOCCOCCCl`: -4.71%.
Same read-out and setting: next, `CC[C@H]1OC(=O)[C@H](C)[C@@H](O[C@H]2C[C@@](C)(OC)[C@@H](O)[C@H](C)O2)[C@H](C)[C@@H](O[C@@H]2O[C@H](C)C[C@H](N(C)C)[C@H]2O)[C@](C)(OC)C[C@@H](C)C(=O)[C@H](C)[C@@H](O)[C@]1(C)O`: -22.1%.
`O=C(O[C@@H]1Cc2c(O)cc(O)cc2O[C@@H]1c1cc(O)c(O)c(O)c1)c1cc(O)c(O)c(O)c1`: the Potency entry is “inactive”.
Consider `Brc1cc2ccccc2c2ccccc12`, for which the “viability change, negative = cytotoxic” value is -8.24%.
For `c1ccc2cc3ccccc3cc2c1`, the Potency result was “inactive”.
With `Nc1ccc2c3c(cccc13)-c1ccccc1-2`, the “viability change, negative = cytotoxic” value is 8.91%.
Consider `O=c1[nH]cnc2[nH]ncc12`, for which the Potency result was “inactive”.
As for `CC1COC(=O)O1` (stereo unspecified), the Potency entry was “inactive”.
Consider `CC[C@H](NC(C)C)[C@H](O)c1ccc(O)c2[nH]c(=O)ccc12`, for which the “viability change, negative = cytotoxic” value is -1.27% [at 42.5 µM].
`ONc1ccccc1`: the “viability change, negative = cytotoxic” value was 5.73%.
On the same count and under the same terms, next, `CC(C)=CCC/C(C)=C/C(=O)O`: 1.16%.
Still for that read-out and setting: the same measure for `CCOC(=O)C1=NN(c2ccc(Cl)cc2Cl)C(C)(C(=O)OCC)C1` (stereo unspecified): -9.41%; for `O=Cc1c(Cl)cccc1Cl`: 1.58%; for `CCCCOCCOCCOCCOCCO`: 0.573%.
Still for that read-out and setting: next, `COc1ccc(CCN(C)CCCN2CCc3cc(OC)c(OC)cc3CC2=O)cc1OC`: 1.93% [at 42.5 µM]; `OCC(CO)(CO)CO`: 8.21%; `CC(NC(CCc1ccccc1)C(=O)O)C(=O)N1C(=O)N(C)CC1C(=O)O` (stereo unspecified): 3.62% [at 42.5 µM].
In the case of `Cc1nc2n(c(=O)c1CCN1CCC(c3noc4cc(F)ccc34)CC1)CCCC2`, the “viability change, negative = cytotoxic” value is 0.92% [at 42.5 µM].

Source of the values: PubChem BioAssay (Tox21).
